Measurements published in ChEMBL document CHEMBL3433997, “St. Jude Leishmania screening dataset” (2016).

How the values were obtained:
Type in all cases: functional
[1] = molecular target: Solute carrier family 2, facilitated glucose transporter member 1 (Homo sapiens) (UniProt P11166); test: ST_JUDE_LEISH: Cytotoxicity at 2uM final concentration against transgenic Leishmania Mexicana promastigotes LmGLUT1 that are glucose transport deficient and complemented with the human glucose transporter GLUT1. Activity is measured by DNA content using SYBR green in vitro
Solute carrier family 2, facilitated glucose transporter member 1 (Homo sapiens), sequence (P11166 whole entry): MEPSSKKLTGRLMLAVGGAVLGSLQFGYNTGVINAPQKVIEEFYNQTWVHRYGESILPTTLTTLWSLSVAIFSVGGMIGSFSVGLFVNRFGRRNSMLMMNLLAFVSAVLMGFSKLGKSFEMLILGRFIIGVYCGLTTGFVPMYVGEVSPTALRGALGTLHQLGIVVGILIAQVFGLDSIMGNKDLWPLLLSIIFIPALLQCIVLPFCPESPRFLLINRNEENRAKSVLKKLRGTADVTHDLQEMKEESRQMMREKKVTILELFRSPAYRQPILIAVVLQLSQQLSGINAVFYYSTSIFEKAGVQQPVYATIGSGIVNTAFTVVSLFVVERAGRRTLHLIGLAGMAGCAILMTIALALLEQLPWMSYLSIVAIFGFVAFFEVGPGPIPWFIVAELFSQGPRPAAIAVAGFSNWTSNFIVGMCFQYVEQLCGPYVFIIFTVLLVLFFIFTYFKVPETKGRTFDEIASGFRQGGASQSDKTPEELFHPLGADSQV

[2] = molecular target: Hexose transporter 1 (Plasmodium falciparum) (UniProt O97467); test: ST_JUDE_LEISH: Cytotoxicity at 2uM final concentration against transgenic Leishmania Mexicana promastigotes LmPfHT that are glucose transport deficient and complemented with the Plasmodium falciparum hexose transporter. Activity is measured by DNA content using SYBR green in vitro
[3] = molecular target: Glucose transporter (Leishmania mexicana) (UniProt O61059); test: ST_JUDE_LEISH: Cytotoxicity at 2uM final concentration against transgenic Leishmania Mexicana promastigotes LmGT2 that are glucose transport deficient and complemented with the L. Mexicana glucose transporter 2. Activity is measured by DNA content using SYBR green in vitro

Structure (SMILES) | inhibition [1] [%] | inhibition [2] [%] | inhibition [3] [%]
CCCCCN1CCC(NC(=O)c2ccc(C(=O)Nc3ccc(C(C)C)cc3)cc2)CC1 | -0.86 | -0.06 | -5.29
COc1cc(OC)c(NC(=O)Nc2ccnc3ccccc23)cc1Cl | 9.23 | 8.9 | 5.83
COc1ccc2nccc([C@@H](O)CN3CCC(NC(=O)C(c4cc5ccccc5o4)N4CCN(Cc5ccccc5)CC4)CC3)c2c1 (some centres undefined) | 3.8 | 1.35 | 0.77
CC1(C)NC(N)=NC(=N)N1OCCNCc1ccc(Cl)cc1 | 4.58 | 4.01 | 3.92
N=C(N)c1ccc(C=Cc2ccc(C(=N)N)cc2O)cc1 | -0.26 | -0.04 | -0.9
Cc1nc2nc(N)nc(N)c2c(C)c1Cc1cccc(C(F)(F)F)c1 | -1.41 | -2.48 | -2.32
CC(O)C1CCCCN1C(=O)c1cccc(-c2cccc(-c3nc4cc(F)ccc4[nH]3)c2)c1 (centres undefined) | 3.45 | 3.21 | 1.62
FC(F)(F)c1ccc2[nH]c(-c3cccc(-c4ccc(CNCCc5ccncc5)cc4)c3)nc2c1 | 1.9 | 0.52 | -0.21
Nc1ncc(-c2ccc3[nH]ccc3c2)c2ccc(-c3ccncc3)cc12 | 10 | 10.2 | 9.5
Cc1cccc2nc(-c3cccc(-c4ccc(NC(=O)NC(C)C)cc4)c3)[nH]c12 | 0 | 2.42 | -0.9
COc1ccc(-c2cccc(NC(=O)c3ccc(Cl)cc3)c2)cc1CN1CCNCC1 | 2.69 | 0.49 | -0.7
Cc1[nH]c(C)c(-c2ccc(-c3ccc(C#N)cc3)nc2)c(=O)c1Br | 9.47 | 10.2 | 6.23
CCc1ccc(O)c(-c2cc(C(=O)Nc3ccc(OC)c(Cl)c3)[nH]n2)c1 | 0.23 | 0.3 | -7
CN1CCN(c2cccc(NC(=O)c3ccc(-c4ccc(C#N)cc4)cc3)c2)CC1 | 8.25 | 3.32 | 5.96
COc1cc(NC2=C(c3ccccc3)C(=O)c3ccccc32)ccn1 | 4.66 | 2.03 | 1.41
COc1ccc(-n2ncc(C(=O)N3CCC4(C3)C(=O)N(c3ccccc3)c3ccccc34)c2C)cc1 (centres undefined) | 1.9 | 2.74 | 0.94
O=C(O)c1cc(C(F)(F)F)co1 | -2.13 | -1.54 | -0.54

Structure (SMILES) | inhibition [1] [%] | inhibition [2] [%] | inhibition [3] [%]
O=C(NC(Nc1ccc([N+](=O)[O-])cc1)C(Cl)(Cl)Cl)c1cccc(Cl)c1 (centres undefined) | 4.07 | 3.95 | 3.37
c1cnc2ccc(NCc3ccc(-c4ccc(CNC5CCCC5)cc4)cc3)cc2c1 | 0.93 | 0.1 | -6.73
Cc1cc(OCC(=O)Nc2ccc(-c3nc4ccccc4[nH]3)cc2)cc(C)c1Cl | 0.45 | 2 | -0.9
NC1=NC(c2ccccc2)(c2ccccc2)C(=O)N1Cc1ccc(-c2ccncc2)cc1 | 8.4 | 6.36 | 6.42
CC(=O)Nc1ccc(OCCCCN(Cc2ccccc2C(F)(F)F)c2ccc(C#N)c(C(F)(F)F)c2)cc1 | 1.93 | 6.69 | 7.15
Fc1ccc(Nc2ccnc3cc(-c4ccc(CN5CCOCC5)o4)ccc23)c(Cl)c1 | 9.15 | 8.02 | 7.49
Cc1ccc(Nc2nc3cc(N(C)c4ccnc(Nc5cccc(CCS(C)(=O)=O)c5)n4)ccc3n2C)cc1 | 3.07 | 7.25 | 3.82
COc1ccc(CNCCc2cccs2)cc1-c1ccc(S(=O)(=O)NCCN2CCCC2)s1 | 4.99 | 5.45 | 4.66
O=S(=O)(c1csc2ccccc12)N(CCC(O)(C(F)(F)F)C(F)(F)F)Cc1cccc(O)c1 | -1.82 | -2.19 | -4.98
O=c1ccc2ccc(F)c3c2n1CC3CN1CCC(NCc2cccc(-c3ccccc3F)c2)CC1 (centres undefined) | 19.1 | 22.3 | 11.4
CN(C)CCN(C)Cc1ccc(-c2cccc(NC(=O)c3ccc(Cl)cc3)c2)cc1 | 4.75 | 2.96 | 1.03
O=C(Nc1cccc(CN2CCCN(Cc3ccc(O)cc3)CC2)c1)c1cc(F)cc(F)c1 | 3.19 | 1.64 | -5.2
O=C(Nc1ccc(CN2CCCCC2)cc1)c1ccc(COc2ccc([N+](=O)[O-])cc2)o1 | 4.55 | 3.4 | 0.44
COc1cc(C(=O)NC2CCN(Cc3ccccc3)CC2)ccc1-c1cc2cc(Cl)c(Cl)cc2[nH]1 | 3.35 | 4.32 | 2
N#Cc1ccc(NC(=O)NC2CCN(CCCCCNC(=O)/C=C/c3ccc(Cl)c(Cl)c3)CC2)cc1 | 3.11 | 3.17 | 6.31
COc1ccc2nc(-c3ccc(C(=O)NCCCN4CCN(c5cc(Cl)ccc5OC)CC4)cc3)[nH]c2c1 | 0.75 | 0.77 | -0.2
